# Source: PubChem
# Only a selection was taken, and hits are over-represented in it overall.
# nsP2pro primary: blocks chikungunya virus nsP2 protease peptide cleavage; hit rate 1.1% among 31,000; Q8JUX6; FRET peptide cleavage, nsP2pro, fluorescence 1 h; Potency, µM (series often up to 24.9 µM), for the others: top-dose activity change, negative = inhibition, usual class: inhibitors; also: nearly all actives have a fitted effect of over 60% in size
#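 FRET cleavage of 2.5 uM peptide 2 by 150 nM CHIKV protease domain at pH 8.0 (Tris, Tween 20). Compounds at 7 concentrations (up to 25 uM) preincubated 15 min. Fluorescence read after 1 h at room temperature.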
# CHIKV nsP2 cell: inhibits CHIKV nsP2 protease in cells; shares compounds with nsP2pro primary; cell-based CHIKV nsP2 protease reporter assay; Potency, µM (doses to about 51.1 µM), without a hit: top-dose activity change, negative = inhibition, usual class: inhibitors; hit rate 10% among 450; also: nearly all actives have a fitted effect of over 70% in size
# CHIKV NSP2 FL: inhibits full-length CHIKV NSP2 enzyme. shares compounds with nsP2pro primary. Full-length CHIKV NSP2 protease enzymatic counterscreen. Potency, µM (top dose mostly 50.7 µM), for inactives: top-dose activity change, negative = inhibition, hits mostly inhibitors. hit rate 39% among 410; also: nearly all actives have a fitted effect of over 65% in size
# Furin counterscr: human furin inhibition, counterscreen for nsP2pro inhibitors | shares compounds with nsP2pro primary | Recombinant human furin enzymatic counterscreen, fluorogenic substrate | Potency, µM (series often up to 50.6 µM), without a hit: at the highest dose activity change, negative = inhibition, hits mostly inhibitors | hit rate 6% among 410
# nsP2 NS23 pep: nsP2pro inhibition on native NS2/3 peptide substrate | shares compounds with nsP2pro primary | Purified CHIKV nsP2 protease, endogenous NS2/3 peptide cleavage | Potency, µM (titrated, usually from 51 µM), inactives show at the top dose activity change, negative = inhibition, most hits filed as inhibitors | hit rate 34% among 410 | AID 1964103; also: nearly all actives have a fitted effect of over 55% in size
# Papain counter: inhibits papain in a CHIKV nsP2 protease selectivity counterscreen; shares compounds with nsP2pro primary; purified papain protease activity, enzymatic inhibition; Potency, µM (series often up to 51 µM), for the others: at the highest dose activity change, negative = inhibition, usual class: inhibitors; hit rate 5% among 410; AID 1964104
# nsP2pro conf qHTS: CHIKV nsP2 protease inhibition, confirmatory qHTS; shares compounds with nsP2pro primary; CHIKV nsP2 protease enzymatic activity, qHTS; Potency, µM (series often up to 25.5 µM), for inactives: at the top dose activity change, negative = inhibition, actives largely listed as inhibitors; hit rate 43% among 410; AID 1964105; also: nearly all actives have a fitted effect of over 75% in size
# HCV NS3 counter: selectivity counter-screen for CHIKV nsP2 protease inhibitors: HCV NS3/4A; shares compounds with nsP2pro primary; HCV NS3/4A protease biochemical counterscreen; Potency, µM (doses to about 50.9 µM), usual class: inhibitors; hit rate 20% among 410; AID 1964106; also: nearly all actives have a fitted effect of over 55% in size
# Numbers without * were called inactive; i = inactive; ? = inconclusive; [ ] = another dose, or the depositor's remark. Calls follow the shape of the full dose curve. % is scaled to controls: 0 for no effect and ±100 for the full control effect; potency is read from the fitted curve at half-maximal effect.
SMILES,nsP2pro primary,others
O=C(Nc1nc(-c2ccccc2)cs1)c1ccncc1NS(=O)(=O)c1ccccc1Cl,i,
O=c1[nH]c(-c2ccc(F)cc2)nc2c1CCN(S(=O)(=O)c1cccs1)C2,1%,
COc1cccc(CN2Cc3cc(NC(=O)c4ccc(F)cc4F)ccc3OC(C)C2=O)c1 (stereo unspecified),-15%,
NCCCCN(Cc1nc2ccccc2[nH]1)[C@H]1CCCc2cccnc21,130%,
CC(=O)NC1C(OC2CCC3(C)C(CCC4(C)C3CC=C3C5CC(C)(C)CCC5(C(=O)O)C(O)CC34C)C2(C)C)OC(CO)C(O)C1O (stereo unspecified),9%[10 µM],
CN1C[C@H](C(=O)N[C@]2(C)O[C@@]3(O)[C@@H]4CCCN4C(=O)[C@H](Cc4ccccc4)N3C2=O)C=C2c3cccc4[nH]cc(c34)C[C@H]21,?,CHIKV nsP2 cell=9%;CHIKV NSP2 FL=?;Furin counterscr=-14%;nsP2 NS23 pep=13µM*;Papain counter=46%;nsP2pro conf qHTS=?;HCV NS3 counter=i
COc1cccc2sc(N(Cc3cccnc3)C(=O)C3COc4ccccc4O3)nc12 (stereo unspecified),-16%,
Cc1cn2nc([C@@H]3CCCCN3C(=O)c3cc(Cl)ccc3NS(C)(=O)=O)cc2nc1N1CC[C@H](N)C1,8%[10 µM],
COC(=O)C1C(CC(C)=O)C=CC(O)C12Oc1cc(C)cc(O)c1C2=O (stereo unspecified),-2%,
O=C1Nc2ccccc2/C1=C\c1cc(F)c(O)c(F)c1,i,
OC[C@H]1O[C@@H](n2cnc3c2NC=NC[C@H]3O)CC1O (stereo partly specified),-23%,
CCN1CCN(c2ncc3c(n2)CCN(Cc2sccc2C)C3)CC1,7%,CHIKV nsP2 cell=?;CHIKV NSP2 FL=12µM*;Furin counterscr=-9%;nsP2 NS23 pep=?;Papain counter=-4%;nsP2pro conf qHTS=?;HCV NS3 counter=6.5µM*
COc1ccc(-c2ccc3nc(-c4cccc(F)c4)oc3c2)c(OC)c1OC,?,CHIKV nsP2 cell=?
Cc1ccc(C)c(N2CCN(C(=O)Cn3ncc4ccsc4c3=O)CC2)c1,-19%,
COc1ccccc1NC(=O)Nc1ccc2ccccc2c1,44%,
O=C1CO[C@H]2CCN(Cc3ccc4c(c3)CCO4)CC[C@@H]2N1Cc1ccccc1,i,
Oc1c(C(c2ccc(Cl)cc2Cl)N2CCOCC2)sc2nc(-c3ccco3)nn12 (stereo unspecified),-20%,
CCOC(=O)c1ccoc1-c1ccc2ncnc(N(C)Cc3sccc3C)c2c1,i,
CC(C)C[C@H](NC(=O)CNC(=O)OCc1ccccc1)C(=O)N[C@@H](Cc1ccccc1)C(=O)CCl,-25%,
Cc1ccc(S(=O)(=O)c2nc(-c3ccccc3F)oc2NCc2ccccc2)cc1,-2%,
CC(C)c1ccccc1-c1nc(NCc2ccc(-c3cccnc3)cc2)c2ccccc2n1,i,
COc1ccc(-c2ccc3nc(-c4ccc(C)c(F)c4)oc3c2)c(OC)c1OC,0%,
c1csc(CNc2ncnc3ccc(-c4ccc5c(c4)OCO5)cc23)n1,1%,
COC(=O)[C@]12CCC(C)(C)C[C@H]1[C@H]1C(=O)C=C3[C@@]4(C)C=C(C#N)C(=O)C(C)(C)[C@@H]4CC[C@@]3(C)[C@]1(C)CC2,?,CHIKV nsP2 cell=?;CHIKV NSP2 FL=?;Furin counterscr=-3%;nsP2 NS23 pep=?;Papain counter=?;nsP2pro conf qHTS=?;HCV NS3 counter=i
COc1cccc(-c2csc(NC(=O)c3ccncc3NS(=O)(=O)c3ccc(C)cc3)n2)c1,i,
COc1ccc(-c2sc(NC(=O)C(C)(C)C)nc2C)cc1S(=O)(=O)Nc1ccc(O)cc1,20%,
C=C1C2CCC3C(CCC4[C@@]3(C)CCC[C@@]4(C)C(=O)O)(C2)[C@@H]1OC(=O)/C(C)=C\C (stereo partly specified),1.4µM*,CHIKV nsP2 cell=6%[17.6 µM];CHIKV NSP2 FL=15%[17.3 µM];Furin counterscr=-13%[17.3 µM];nsP2 NS23 pep=11%[17.2 µM];Papain counter=-21%[17.2 µM];nsP2pro conf qHTS=-20%[8.62 µM];HCV NS3 counter=i
